The list is not random: actives were taken first. Their share in the collection is about 3%.
Mtb BioA inh – BioA (M. tuberculosis) enzyme inhibition. purified M. tuberculosis BioA enzyme, plate reader. inhibition, % at 9.99 µM. 0.096% of 360,000 active; in the data active = inhibition above about 40%
Mtb FBA inh – Mtb fructose-bisphosphate aldolase inhibition. P9WQA3. purified M. tuberculosis FBA, fluorescence read-out. inhibition, % at 1 µM. 2.3% of 360,000 active. AID 588726;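 also: 0% = vehicle and 100% = reference inhibitor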
Target sequence (P9WQA3 whole entry, looked up): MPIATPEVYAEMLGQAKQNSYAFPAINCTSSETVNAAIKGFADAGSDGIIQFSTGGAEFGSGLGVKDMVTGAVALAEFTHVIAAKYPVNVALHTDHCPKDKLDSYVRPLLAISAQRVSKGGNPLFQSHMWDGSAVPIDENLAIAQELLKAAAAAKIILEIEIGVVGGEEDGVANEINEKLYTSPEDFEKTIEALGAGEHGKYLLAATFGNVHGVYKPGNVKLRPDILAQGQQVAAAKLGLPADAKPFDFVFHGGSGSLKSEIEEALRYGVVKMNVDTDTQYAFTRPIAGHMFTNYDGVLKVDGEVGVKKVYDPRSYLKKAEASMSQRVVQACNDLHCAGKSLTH
GDH-TPI counter-1 – counter-screen for M. tuberculosis FBA inhibitors: GDH-TPI coupled enzymes; inhibition, % at 4.8 µM; 1.2% of 360,000 active; AID 588335; GDH-TPI coupled enzyme counterscreen, NADH absorbance; in the data active = inhibition above about 30%;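 also: 0% = DMSO wells and 100% = wells lacking the enzyme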
Vc quorum ag – induces V. cholerae light production without autoinducers; activation, % at 18.7 µM; V. cholerae BH1578 lux reporter, luminescence, 6 h; 0.16% of 350,000 active; AID 588436; in the data active = activation mostly above about 9.7%, no sharp cut-off
Mtb FBA confirm – confirmation of M. tuberculosis fructose-bisphosphate aldolase inhibitors; shares compounds with Mtb FBA inh; purified M. tuberculosis FBA, fluorescence read-out; inhibition, % at 1 µM; 78% of 5,600 active;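 also: 0% = vehicle wells and 100% = reference inhibitor wells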
GDH-TPI counter-2 – GDH-TPI inhibition counter-screen for FBA inhibitors; GDH-TPI coupled enzyme counterscreen, fluorescence; 81% of 5,600 active; shares compounds with Mtb FBA inh; inhibition, % at 1 µM; AID 652141; in the data active = inhibition above about 10%
GDH-TPI dose – counter-screen for M. tuberculosis FBA inhibitors: GDH-TPI dose response; shares compounds with Mtb FBA inh; GDH-TPI coupled enzyme assay, fluorescence, artifact counterscreen; IC50, µM; 79% of 170 active; call rule not given here
The depositor's hits bear a star; i = inactive; . = no result given; + = active, no number. Rule as the data show it, unless noted: active = inhibition above about 27%; inactive = the rest.

SMILES	Mtb BioA inh	Mtb FBA inh	GDH-TPI counter-1	Vc quorum ag	Mtb FBA confirm	GDH-TPI counter-2	others
C[C@H]1CN([C@@H](C)CO)S(=O)(=O)c2ccc(C#CC3CC3)cc2O[C@H]1CN(C)C(=O)c1ccncc1	2	.	.	.	.	.
C[C@@H]1CCCCO[C@H](CN(C)S(=O)(=O)c2ccc(Cl)cc2)[C@H](C)CN([C@@H](C)CO)C(=O)c2cc(NS(C)(=O)=O)ccc2O1	3	.	.	.	.	.
Cc1cc(C)c2nc(-c3ccccn3)cc(C(=O)NCCc3ccc(S(N)(=O)=O)cc3)c2c1	-2	39*	5	-2	164*	133*
COc1ccc(NC(=O)N(C)C[C@@H]2OCCCC[C@@H](C)Oc3ccc(NC(=O)Nc4ccc(F)cc4)cc3C(=O)N([C@@H](C)CO)C[C@@H]2C)cc1	-1	.	.	.	.	.
COC(CNC(=O)Cc1c(C)nc2c(-c3ccccc3)c(C)nn2c1C)OC	.	-12	-2	i	.	.
CCCc1c(C(=O)N/N=C/c2c[nH]c3ccccc23)nnn1-c1nonc1N	0	-4	30	0	.	.
O=C(O)CCC(=O)Nc1nc2nccc(-c3ccccc3)n2n1	-1	45*	12	-4	+	181*
c1ccc(COn2c(-c3ccccc3)nc3c2CCc2nonc2-3)cc1	-2	53*	0	-1	107*	93*
O=C1OC(C(Cl)(Cl)Cl)Nc2ccccc21 (centres undefined)	.	40*	.	.	+	+
C[C@@H]1CN([C@H](C)CO)C(=O)c2cc(NS(C)(=O)=O)ccc2O[C@@H]1CN(C)Cc1ccc(C(=O)Nc2ccccc2N)cc1	1	.	.	.	.	.
CC(=O)Nc1ccc(-c2cn3ccsc3n2)cc1	-6	-2	2	i	.	.
CS(=O)(=O)Cc1cc(Sc2ccccc2)nc(-c2ccncc2)n1	3	34*	2	0	8	-4
CCOC(=O)c1cc(-c2cc3ccccc3o2)nc2c1c(=O)[nH]c(=O)n2CCOC	5	46*	5	i	2	1
Cc1noc(C)c1NC(=O)Nc1cccc2c1O[C@H](CN(C)S(=O)(=O)c1cccs1)[C@@H](C)CN([C@@H](C)CO)C2=O	3	.	.	.	.	.
C[C@@H](NC(=O)C[C@@H]1CC[C@H]2[C@@H](COC[C@H](O)CN2C(=O)Nc2cc(Cl)cc(Cl)c2)O1)c1ccccc1	-1	.	.	.	.	.
Cc1c(C)c2c(OCC(=O)NCc3cccnc3)cc3c(c2oc1=O)CCC(C)(C)O3	0	57*	22	0	69*	52*
O=C(COC(=O)c1cc(-c2cccc3ccccc23)nc2ccccc12)NC1CCS(=O)(=O)C1 (centres undefined)	.	-1	16	0	.	.
COCCCNC(=S)N(CCCO)Cc1cc2cc3c(cc2[nH]c1=O)OCCO3	1	16	24	1	.	.
Cc1ccc2[nH]c(=O)c3cc(C(=O)NC(C)C)sc3c2c1	.	74*	19	i	85*	68*
C[C@@H](NC(=O)C[C@H]1C=C[C@H](NC(=O)C2CCC2)[C@H](CO)O1)c1ccccc1	-2	.	.	.	.	.
O=C(NCCC(=O)N1CCN(c2ccccc2F)CC1)c1ccco1	4	1	4	i	.	.
c1coc(-c2cnc3ccccc3n2)c1	-3	106*	16	-5	69*	46*
Cn1c(NCc2ccco2)nc2ccccc21	-1	-4	-3	i	.	.
CCC(Oc1ccc2c(c1)C(=O)CC(C)(C)O2)C(=O)NCCN1CCCCCC1 (centres undefined)	-1	59*	12	-7	-3	-6
CO[C@@H]1CN(C)C(=O)c2ccc(NC(C)=O)cc2OC[C@H](C)N(C(=O)c2ccncc2)C[C@H]1C	-1	.	.	.	.	.
SMILES	Mtb BioA inh	Mtb FBA inh	GDH-TPI counter-1	Vc quorum ag	Mtb FBA confirm	GDH-TPI counter-2	others
C[C@@H]1CN([C@H](C)CO)C(=O)c2cc(NC(=O)Cc3ccccc3)ccc2O[C@@H]1CN(C)C(=O)Nc1ccc2c(c1)OCO2	0	.	.	.	.	.
N#C/C(C(=O)NCc1ccco1)=C1/SC=C(c2ccccc2)N1c1ccccc1	-1	-2	9	0	.	.
O=C(NC1CCCCC1)c1ccc2[nH]c(=O)c(=O)[nH]c2c1	1	41*	11	i	15	8	GDH-TPI dose=4.3*
Cc1c(OC(C)C(=O)NCc2ccncc2)ccc2c3c(c(=O)oc12)CCC3 (centres undefined)	38	73*	12	0	83*	53*
CCCNC(=O)N1C[C@@H](C)[C@H](OC)CN(C)C(=O)c2ccc(NS(=O)(=O)CC(F)(F)F)cc2OC[C@@H]1C	-3	.	.	.	.	.
Cc1csc2ncc(C(=O)NCc3ccccc3Cl)c(=O)n12	3	49*	11	.	107*	112*
CCC(=O)Nc1ccc2c(c1)OC[C@H](C)N(C(=O)Cc1cccnc1)C[C@@H](C)[C@H](OC)CN(C)C2=O	-1	.	.	.	.	.
CNC(=O)N(O)C1N(/N=C/c2cccnc2)C(=S)SC1(C)C (centres undefined)	.	-1	17	i	.	.
CCCOC(=O)Nc1sc2c(c1C(N)=O)CCCC2	.	-3	-1	i	.	.
COCCCNC(=O)c1ccc(CS(=O)(=O)c2ccc(OC)cc2)o1	0	1	4	-1	.	.
Cc1c(C)c2ccc(OCC(=O)Nc3ccccn3)c(C)c2oc1=O	13	8	1	0	.	.
Cc1c(C(=O)O)oc2c3c(ccc12)OCCO3	5	60*	9	i	99*	87*
CNc1cncc(-c2ccccc2CO)n1	-1	73*	25	-2	+	+
C[C@@H]1CN([C@@H](C)CO)C(=O)c2cc(C#Cc3ccccn3)cnc2O[C@@H]1CN(C)Cc1ccncc1	2	.	.	.	.	.
NC(=O)c1ccccc1NS(=O)(=O)Cc1ccc(Cl)cc1	1	70*	-6	i	-9	-8
O=S(=O)(Nc1ccc(-c2cn3cccnc3n2)cc1)c1ccccc1	.	64*	16	0	10	-7
CCCN1CCN(CCCNC(=O)c2cc3c(=O)[nH]c4ccc(C)cc4c3s2)CC1	.	53*	6	i	91*	93*
Cn1c(=O)c2cc(NC(=O)NCCc3cccs3)ccc2n1C/C=C/c1ccccc1	0	65*	18	i	1	-4
Cn1c(/C(C#N)=C(\O)c2cc(Cl)sc2Cl)nc2ccccc21	0	-4	-4	0	.	.

Screening results as filed in PubChem BioAssay.
